This note sets out measurements from PubChem BioAssay (NCATS).

For assay [1], the target named is Cytochrome P450 1A2 (Homo sapiens) (UniProt P05177). Nature of the assay: p450-cyp1a2 (AID 410; calls by dose curve; also: potency is read from the fitted curve at half-maximal effect). An outline of the steps:
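Luminescent readout of luciferin formed from Luciferin-ME by human CYP1A2; data normalized against complete inhibition by 57 uM furafylline. Enzyme 20nM, substrate 100uM at Km, 100mM KPO4 buffer, 60 min reaction at room temperature.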

In assay [2] the target is Mitogen-activated protein kinase 10 (Mus musculus) (UniProt Q61831). The assay can be described thus: JNK3 AlphaScreen Assay (AID 530; active = well fitted curve in either direction with a large enough effect, not every such curve was filed as active;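 also: kinase came from lysate of stimulated human HepG2 cells; signal reports phosphorylation of biotinylated GST-cJun 1-79 at Ser73 with 10 µM ATP; series mostly up to about 57 µM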). An outline of the steps:
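Compound titrations were preincubated 15 minutes at room temperature with substrate, antibody and pre-activated JNK3-containing HepG2 lysate. Reactions were started with 10 uM ATP and stopped with EDTA-containing bead buffer for AlphaScreen detection.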
Background: Alpha assays give light when donor and acceptor beads are brought close together.

Assay [3] has as its target 3',5'-cyclic-AMP phosphodiesterase 4B (Homo sapiens) (UniProt Q07343). Nature of the assay: qHTS Assay for Inhibitors of PDE-IV (AID 607; active = well fitted activation curve with a large enough effect in the main read-out, with a control signal flat, not every such curve was filed as active). An outline of the steps: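 Cell-based read-out of cAMP via a modified cyclic nucleotide-gated channel and membrane potential dye (535/590 nm) in HEK293 cells expressing PDE4 endogenously. Compounds tested up to 22.9 uM final; 100 uM RO 20-1724 reference.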
(Quantitative high-throughput screening tests each substance at several concentrations.)

Assay [4] concerns the target Cytochrome P450 2C9 (Homo sapiens) (UniProt P11712). The assay can be described thus: qHTS Assay for Inhibitors and Substrates of Cytochrome P450 2C9 (AID 883). Also: potency is read from the fitted curve at half-maximal effect; nearly all actives have a fitted effect of over 60% in size. An outline of the steps:
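Luminescent read-out of deoxyluciferin hydroxylation, normalized to 57uM sulphaphenazole (AC100). Reaction: 10nM enzyme, 100uM Luciferin-H (equal to KM), 25mM KPO4, 10 min compound preincubation, then 60 min with NADPH regeneration, both at 37C.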

Assay [5] addresses Cytochrome P450 3A4 (Homo sapiens) (UniProt P08684). Nature of the assay: qHTS Assay for Inhibitors and Substrates of Cytochrome P450 3A4 (AID 884). Also: potency is read from the fitted curve at half-maximal effect; nearly all actives have a fitted effect of over 50% in size. An outline of the steps:
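20 nM human CYP3A4 with 25 uM Luciferin-PPXE (at KM) in 200 mM KPO4, preincubated 10 min with compound; NADPH regeneration started a 60 min RT reaction. Luciferin detected by luminescence, normalized to 57 uM ketoconazole as full inhibition.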

For assay [6] the target is unchanged. The assay can be described thus: qHTS Assay for Activators of Cytochrome P450 3A4 (AID 885). Also: nearly all actives have a fitted effect of over 65% in size. An outline of the steps: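 Signal was normalized against complete inhibition by 57 uM ketoconazole. The reaction used 20nM CYP3A4 with 25uM Luciferin-PPXE, 10-min compound preincubation and a 60-min NADPH-supported step at RT.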
Assay [7] addresses Cytochrome P450 2C19 (Homo sapiens) (UniProt P33261). The assay can be described thus: qHTS Assay for Inhibitors and Substrates of Cytochrome P450 2C19 (AID 899). Also: potency is read from the fitted curve at half-maximal effect; nearly all actives have a fitted effect of over 60% in size. The gist of the method:
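Luminescence readout of luciferin formed from 10uM Luciferin-H EGE (KM level) by 5 nM CYP2C19 in 50mM KPO4. 60 min NADPH-driven reaction at 37C after 10 min compound preincubation; data scaled to 57uM ketoconazole inhibition.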

Assay [8] concerns the target Cytochrome P450 2D6 (Homo sapiens) (UniProt P10635). Nature of the assay: qHTS Assay for Inhibitors and Substrates of Cytochrome P450 2D6 (AID 891). Also: potency is read from the fitted curve at half-maximal effect; nearly all actives have a fitted effect of over 60% in size. An outline of the steps:
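Human CYP2D6 (5 nM) with 30 uM Luciferin-ME EGE (at Km) in 100 mM KPO4, compound preincubated 10 min, then NADPH regeneration system for 60 min at room temperature. Luciferin read by luminescence; normalized to 1.43 uM quinidine.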

The structures appear in SMILES notation. Inconclusive results are not listed. The source made the active and inactive calls. Unless noted, calls follow the shape of the dose curve; as a rule, active = well fitted curve in the direction sought with a large enough effect; inconclusive = small, poorly fitted or top-dose-only effect, or another doubt; inactive = no such curve, though single readings can be large; an effect the other way counts as inactive or inconclusive.

Sequence of Cytochrome P450 2D6 (Homo sapiens) (P10635 whole entry, looked up): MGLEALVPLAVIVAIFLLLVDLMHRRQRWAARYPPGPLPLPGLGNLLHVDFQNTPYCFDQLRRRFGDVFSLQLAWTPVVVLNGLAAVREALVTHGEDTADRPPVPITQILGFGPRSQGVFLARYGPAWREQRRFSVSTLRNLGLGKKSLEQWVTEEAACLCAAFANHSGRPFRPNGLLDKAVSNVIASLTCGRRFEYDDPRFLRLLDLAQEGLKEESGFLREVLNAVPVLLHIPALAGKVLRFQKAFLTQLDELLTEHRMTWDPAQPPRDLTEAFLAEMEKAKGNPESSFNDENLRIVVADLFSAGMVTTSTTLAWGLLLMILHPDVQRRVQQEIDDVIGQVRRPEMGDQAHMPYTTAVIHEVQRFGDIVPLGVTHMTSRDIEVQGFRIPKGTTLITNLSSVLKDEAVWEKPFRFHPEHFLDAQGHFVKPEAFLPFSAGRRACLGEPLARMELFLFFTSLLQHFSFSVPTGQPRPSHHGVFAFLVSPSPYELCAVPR
Sequence of Cytochrome P450 2C9 (Homo sapiens) (P11712 whole entry, looked up): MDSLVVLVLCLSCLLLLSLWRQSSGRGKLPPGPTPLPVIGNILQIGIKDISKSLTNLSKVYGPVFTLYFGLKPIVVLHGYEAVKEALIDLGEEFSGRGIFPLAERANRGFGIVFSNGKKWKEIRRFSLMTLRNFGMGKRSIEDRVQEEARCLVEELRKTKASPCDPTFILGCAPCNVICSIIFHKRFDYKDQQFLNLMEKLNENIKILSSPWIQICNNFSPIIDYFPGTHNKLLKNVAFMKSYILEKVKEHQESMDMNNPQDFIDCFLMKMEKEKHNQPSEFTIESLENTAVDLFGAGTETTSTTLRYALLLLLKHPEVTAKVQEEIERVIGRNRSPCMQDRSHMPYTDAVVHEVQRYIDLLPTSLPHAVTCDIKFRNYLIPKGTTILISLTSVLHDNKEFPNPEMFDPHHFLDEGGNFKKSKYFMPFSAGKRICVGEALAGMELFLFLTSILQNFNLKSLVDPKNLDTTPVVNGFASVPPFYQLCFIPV
Sequence of Cytochrome P450 3A4 (Homo sapiens) (P08684 whole entry, looked up): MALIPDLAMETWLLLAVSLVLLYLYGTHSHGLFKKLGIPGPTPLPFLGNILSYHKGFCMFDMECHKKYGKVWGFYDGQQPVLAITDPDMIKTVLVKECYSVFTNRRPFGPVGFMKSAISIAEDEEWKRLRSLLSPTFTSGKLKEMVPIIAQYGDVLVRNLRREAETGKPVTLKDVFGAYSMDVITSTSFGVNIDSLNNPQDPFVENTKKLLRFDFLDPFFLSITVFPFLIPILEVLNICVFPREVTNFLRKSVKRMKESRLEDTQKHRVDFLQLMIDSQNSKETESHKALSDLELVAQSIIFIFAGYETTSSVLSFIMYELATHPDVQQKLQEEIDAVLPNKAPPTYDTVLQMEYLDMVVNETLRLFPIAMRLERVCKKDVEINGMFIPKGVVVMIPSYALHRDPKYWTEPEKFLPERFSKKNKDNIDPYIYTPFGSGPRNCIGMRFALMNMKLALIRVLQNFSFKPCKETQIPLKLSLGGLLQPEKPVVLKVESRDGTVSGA
Sequence of Cytochrome P450 2C19 (Homo sapiens) (P33261 whole entry, looked up): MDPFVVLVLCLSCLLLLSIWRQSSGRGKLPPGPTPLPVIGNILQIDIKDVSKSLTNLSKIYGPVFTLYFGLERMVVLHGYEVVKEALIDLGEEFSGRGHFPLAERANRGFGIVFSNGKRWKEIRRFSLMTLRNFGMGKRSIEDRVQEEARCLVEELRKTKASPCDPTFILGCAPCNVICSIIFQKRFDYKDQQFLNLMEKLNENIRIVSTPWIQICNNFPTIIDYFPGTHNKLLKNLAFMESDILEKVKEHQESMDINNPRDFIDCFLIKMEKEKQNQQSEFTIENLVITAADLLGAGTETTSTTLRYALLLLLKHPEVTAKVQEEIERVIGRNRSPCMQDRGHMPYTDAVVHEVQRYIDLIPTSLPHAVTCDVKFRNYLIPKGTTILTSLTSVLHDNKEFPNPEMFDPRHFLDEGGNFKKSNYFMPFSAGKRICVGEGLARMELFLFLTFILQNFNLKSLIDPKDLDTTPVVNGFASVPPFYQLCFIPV
Sequence of Cytochrome P450 1A2 (Homo sapiens) (P05177 whole entry, looked up): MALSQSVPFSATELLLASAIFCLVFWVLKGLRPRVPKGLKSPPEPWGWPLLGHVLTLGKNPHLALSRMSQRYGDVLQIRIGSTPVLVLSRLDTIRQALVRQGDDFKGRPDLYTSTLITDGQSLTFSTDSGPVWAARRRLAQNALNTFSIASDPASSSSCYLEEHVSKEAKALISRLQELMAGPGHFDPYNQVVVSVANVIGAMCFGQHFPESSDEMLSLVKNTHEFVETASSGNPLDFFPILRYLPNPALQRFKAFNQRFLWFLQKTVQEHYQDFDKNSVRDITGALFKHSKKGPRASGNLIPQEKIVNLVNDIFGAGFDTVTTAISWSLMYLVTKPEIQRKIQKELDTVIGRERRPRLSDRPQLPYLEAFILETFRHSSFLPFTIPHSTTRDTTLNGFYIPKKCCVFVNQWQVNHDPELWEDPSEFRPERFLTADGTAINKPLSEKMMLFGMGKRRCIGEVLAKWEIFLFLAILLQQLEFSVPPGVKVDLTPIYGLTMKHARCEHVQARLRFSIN
Sequence of 3',5'-cyclic-AMP phosphodiesterase 4B (Homo sapiens) (Q07343 whole entry, looked up): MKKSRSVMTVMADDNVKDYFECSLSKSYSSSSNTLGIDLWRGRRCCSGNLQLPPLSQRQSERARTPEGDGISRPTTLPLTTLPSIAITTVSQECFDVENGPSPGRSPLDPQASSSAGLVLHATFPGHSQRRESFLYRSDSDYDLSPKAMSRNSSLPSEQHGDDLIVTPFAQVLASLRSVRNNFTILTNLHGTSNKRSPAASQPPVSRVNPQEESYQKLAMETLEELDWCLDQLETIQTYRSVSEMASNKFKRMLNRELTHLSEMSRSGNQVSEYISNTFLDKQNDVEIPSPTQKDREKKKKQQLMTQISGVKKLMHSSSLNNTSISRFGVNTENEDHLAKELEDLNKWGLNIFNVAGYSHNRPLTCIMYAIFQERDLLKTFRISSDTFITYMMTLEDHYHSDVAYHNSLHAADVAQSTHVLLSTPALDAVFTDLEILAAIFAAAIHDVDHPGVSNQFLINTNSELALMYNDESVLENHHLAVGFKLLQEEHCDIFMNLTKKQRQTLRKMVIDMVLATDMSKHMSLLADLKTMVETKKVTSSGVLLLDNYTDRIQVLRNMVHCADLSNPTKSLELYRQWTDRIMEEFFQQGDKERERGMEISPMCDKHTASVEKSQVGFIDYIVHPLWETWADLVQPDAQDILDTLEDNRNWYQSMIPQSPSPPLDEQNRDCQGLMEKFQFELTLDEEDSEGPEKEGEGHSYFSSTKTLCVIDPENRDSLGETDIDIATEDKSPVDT

As to `C[C@@H](C(=O)NCCc1c[nH]c2ccccc12)[C@@H]1C[C@@]1(C)[C@@H](NC(=O)OCc1ccccc1)c1ccccc1`, the Potency in assay [1] was 12.6 µM (active); in assay [4], 2.51 µM (active); in assay [5] it was 3.16 µM (active); in assay [7], 0.794 µM (active). Moreover, the Potency result in assay [2], in assay [3] and in assay [6] was “inactive” each time.
With `COCC1C2CC[C@H]3C(OCc4ccc(OC)cc4)OC[C@]4(C)[C@H]3C2=C(CN4C(=O)OC(C)(C)C)[C@H](C)C1COC` (some centres undefined), the Potency in assay [1] was 15.8 µM (active); in assay [5], 1.58 µM (active). The Potency entry in assay [2], in assay [3] and in assay [6] was “inactive” throughout.
Regarding `Nc1ccccc1C#Cc1ccccc1`, the Potency in assay [1] was 0.501 µM (active); in assay [4] it was 7.94 µM (active). The Potency result in assay [2], in assay [3] and in assay [6] was “inactive” throughout.
As to `COC(=O)[C@@]1(Cc2ccc(OC)cc2)[C@H]2c3cc(C(=O)N4CCCC4)n(CCc4c[nH]c5cc(F)ccc45)c3C[C@H]2CN1C(=O)c1ccccc1`, the Potency in assay [1] is 39.8 µM (active); in assay [4], 3.16 µM (active); in assay [5], 1.26 µM (active); in assay [7], 3.98 µM (active). The Potency entry in assay [2], in assay [3] and in assay [6] was “inactive” in each case.
As to `COC(=O)[C@H]1C[C@@H]1[C@H](NC(=O)c1cc(C)nn1C)c1ccccc1`, the values for the Potency in assay [1] and in assay [5] were 20 µM (active) and 6.31 µM (active), respectively. Moreover, the Potency entry in assay [2], in assay [3] and in assay [6] was “inactive” each time.
`C[C@@H](C(=O)NCCc1c[nH]c2ccccc12)[C@H]1C[C@]1(C)[C@H](NC(=O)OCc1ccccc1)c1ccccc1`: the Potency in assay [1] is 15.8 µM (active); in assay [4], 0.631 µM (active); in assay [5] it was 1.58 µM (active); in assay [8] it was 2 µM (active); in assay [7], 2.51 µM (active). The Potency entry in assay [2], in assay [3] and in assay [6] was “inactive” in each case.
Turning to `O=C(NCCc1c[nH]c2ccccc12)[C@H]1C[C@@H]1[C@H](NP(=O)(c1ccccc1)c1ccccc1)c1ccccc1`, the Potency in assay [1] is 12.6 µM (active); in assay [4] it was 2 µM (active); in assay [5], 1.58 µM (active); in assay [7] it was 1.26 µM (active). Moreover, the Potency entry in assay [2], in assay [3] and in assay [6] was “inactive” in each case.
`COC(=O)[C@@]1(Cc2ccc(F)cc2)[C@H]2c3cc(C(=O)N(C)C)n(Cc4c(CO)[nH]cc(C)c4=O)c3C[C@H]2CN1C(=O)c1ccccc1`: the Potency in assay [1] was 25.1 µM (active); in assay [5], 1.58 µM (active). Besides, the Potency entry in assay [2], in assay [3] and in assay [6] was “inactive” throughout.
`COC(=O)[C@@]1(Cc2ccc(OC)cc2)[C@H]2c3cc(C(=O)N(C)C)[nH]c3C[C@H]2CN1C(=O)c1ccccc1`: the Potency in assay [1] is 20 µM (active); in assay [4] it was 3.98 µM (active); in assay [5] it was 1.58 µM (active); in assay [7] it was 5.01 µM (active). Moreover, the Potency entry in assay [2], in assay [3] and in assay [6] was “inactive” each time.
As to `Cc1ccc(CNC(=O)[C@H]2C[C@@H]2[C@H](NP(=O)(c2ccccc2)c2ccccc2)c2ccccc2)c(F)c1F`, the Potency result in assay [1], in assay [2], in assay [3] and in assay [6] was “inactive” throughout. Further, the Potency in assay [5] was 0.316 µM (active).
As to `CCCC1(C(=O)OC)C=C2C(=C(c3ccccc3)C(=O)C2C)CN1` (centres undefined), the Potency in assay [1] was 15.8 µM (active); in assay [4], 5.01 µM (active); in assay [7] it was 7.94 µM (active). The Potency result in assay [2], in assay [3] and in assay [6] was “inactive” each time.
On to `CC(=O)N[C@H](c1ccccc1)[C@@]1(C)C[C@@H]1[C@@H](C)C(=O)Nc1ccc2ccccc2c1`, for which the Potency in assay [1] was 15.8 µM (active); in assay [5], 7.94 µM (active); in assay [8], 2 µM (active); in assay [7] it was 5.01 µM (active). Moreover, the Potency entry in assay [2], in assay [3] and in assay [6] was “inactive” throughout.
For `CNC(=O)[C@H](C)[C@@H]1C[C@@]1(C)[C@@H](NC(=O)OCc1ccccc1)c1ccccc1`, the Potency in assay [1] was 20 µM (active); in assay [5] it was 2.51 µM (active); in assay [8], 3.16 µM (active); in assay [7], 0.631 µM (active). Besides, the Potency result in assay [2], in assay [3] and in assay [6] was “inactive” each time.
In the case of `C=C(CC1([C@@H](NP(=O)(c2ccccc2)c2ccccc2)[C@H]2C[C@@H]2CCN(C(=O)OCC)S(=O)(=O)c2ccc(C)cc2)CC1)c1ccccc1`, the Potency entry in assay [1], in assay [2], in assay [3] and in assay [6] was “inactive” throughout. In assay [5], the Potency was 1.58 µM (active).
Take `COC(=O)[C@@]1(Cc2ccc(F)cc2)[C@@H]2C(=CC(=O)[C@H]2CC(=O)C(=O)N2CCCC2)CN1C(=O)c1ccccc1`: the Potency result in assay [1], in assay [2], in assay [3] and in assay [6] was “inactive” each time.
As for `C/C(=C\C1CCCCC1)C(NC(=O)c1ccc(C(F)(F)F)cc1)c1ccc(-c2ccccc2)cc1` (centres undefined), the Potency result in assay [1], in assay [2], in assay [3] and in assay [6] was “inactive” throughout.
As to `CCCC[C@@H]1C[C@H]1C(NC(=O)c1cccnc1)c1ccc(Cl)cc1` (some centres undefined), the values for the Potency in assay [1], in assay [5] and in assay [7] were 7.94 µM (active), 0.0794 µM (active) and 2 µM (active), respectively. The Potency entry in assay [2], in assay [3] and in assay [6] was “inactive” in each case.
Regarding `CNC(=O)[C@H](C)[C@H]1C[C@]1(C)[C@H](NC(=O)OCc1ccccc1)c1ccccc1`, the Potency in assay [1] was 20 µM (active); in assay [5], 2 µM (active). For the same compound, the Potency entry in assay [2], in assay [3] and in assay [6] was “inactive” each time.
In the case of `COC(=O)[C@@H]1C[C@H]1[C@@H](NC(=O)c1cnccn1)c1ccccc1`, the Potency in assay [1] was 12.6 µM (active). For the same compound, the Potency entry in assay [2], in assay [3] and in assay [6] was “inactive” each time.
As for `COC(=O)C1(Cc2ccccc2)C=C2C(=C(C(C)C)C(=O)C2C)CN1` (centres undefined), the figures for the Potency in assay [1] and in assay [5] were 15.8 µM (active) and 7.94 µM (active), respectively. In addition, the Potency entry in assay [2], in assay [3] and in assay [6] was “inactive” throughout.
